Assay results reported in the supplement of paper PMC12067093, “Discovery and optimisation of a covalent ligand for TRIM25 and its application to targeted protein ubiquitination” (Chemical Science, 2025).
Targets with the largest changes are over-represented here; the source holds about 21,000 in all.

Compound: Cc1cc(ccc1-c1ccccc1)C(=O)N1CCCN(CC1)C(=O)CCl [compound 10]
Test: probe-labelled cysteine peptide fold change vs DMSO (competition) (log2 fold change); higher = less target engagement (more negative = stronger competition)
Settings: THP-1, incubation time: 4 h
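Note: competitive profiling in live THP-1 cells: cysteine peptides tagged with an iodoacetamide desthiobiotin (IA-DTB) probe, intensity after compound treatment relative to DMSO-treated cells.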

Sequence of UniProt Q9H267 (Q9H267 whole entry, looked up): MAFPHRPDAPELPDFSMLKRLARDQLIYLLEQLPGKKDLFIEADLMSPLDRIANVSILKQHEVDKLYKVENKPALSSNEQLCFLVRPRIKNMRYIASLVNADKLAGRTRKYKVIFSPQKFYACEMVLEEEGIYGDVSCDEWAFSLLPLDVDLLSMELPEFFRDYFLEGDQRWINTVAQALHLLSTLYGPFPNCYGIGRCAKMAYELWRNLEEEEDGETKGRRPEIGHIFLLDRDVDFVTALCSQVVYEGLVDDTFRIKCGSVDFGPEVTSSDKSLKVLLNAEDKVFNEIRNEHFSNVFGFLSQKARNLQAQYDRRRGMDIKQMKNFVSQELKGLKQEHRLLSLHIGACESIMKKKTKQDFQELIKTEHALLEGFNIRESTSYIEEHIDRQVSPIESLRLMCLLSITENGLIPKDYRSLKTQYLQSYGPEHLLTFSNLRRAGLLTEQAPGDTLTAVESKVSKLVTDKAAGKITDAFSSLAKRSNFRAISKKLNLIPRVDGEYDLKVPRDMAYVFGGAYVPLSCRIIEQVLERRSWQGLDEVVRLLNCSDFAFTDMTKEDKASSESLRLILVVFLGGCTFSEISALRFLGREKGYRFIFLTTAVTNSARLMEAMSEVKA
Sequence of UniProt P51784 (P51784 whole entry, looked up): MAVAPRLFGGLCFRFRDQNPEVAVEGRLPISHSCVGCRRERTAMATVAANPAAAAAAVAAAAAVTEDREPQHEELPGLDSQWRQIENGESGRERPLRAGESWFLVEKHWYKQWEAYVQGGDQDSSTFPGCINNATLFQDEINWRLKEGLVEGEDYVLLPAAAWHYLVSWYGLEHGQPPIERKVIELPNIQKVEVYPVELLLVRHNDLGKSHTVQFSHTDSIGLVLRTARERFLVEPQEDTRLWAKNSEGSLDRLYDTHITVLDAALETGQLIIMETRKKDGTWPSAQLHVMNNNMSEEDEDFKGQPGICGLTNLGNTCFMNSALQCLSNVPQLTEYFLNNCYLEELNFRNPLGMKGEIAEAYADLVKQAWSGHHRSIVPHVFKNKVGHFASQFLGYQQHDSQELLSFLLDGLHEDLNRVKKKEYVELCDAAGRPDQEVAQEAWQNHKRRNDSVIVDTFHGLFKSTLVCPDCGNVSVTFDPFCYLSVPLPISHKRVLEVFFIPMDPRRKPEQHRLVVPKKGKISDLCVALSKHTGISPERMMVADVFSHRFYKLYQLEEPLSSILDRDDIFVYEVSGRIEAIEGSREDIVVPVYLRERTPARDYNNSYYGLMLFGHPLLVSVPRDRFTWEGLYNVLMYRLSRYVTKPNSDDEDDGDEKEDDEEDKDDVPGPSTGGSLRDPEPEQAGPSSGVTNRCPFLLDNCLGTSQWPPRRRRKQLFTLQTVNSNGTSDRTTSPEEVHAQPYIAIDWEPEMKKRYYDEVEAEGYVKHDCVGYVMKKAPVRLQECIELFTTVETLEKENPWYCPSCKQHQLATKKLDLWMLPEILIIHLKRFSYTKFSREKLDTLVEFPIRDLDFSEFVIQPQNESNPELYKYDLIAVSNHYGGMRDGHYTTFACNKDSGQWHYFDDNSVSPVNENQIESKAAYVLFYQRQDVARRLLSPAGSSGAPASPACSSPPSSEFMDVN
Sequence of UniProt Q15654 (Q15654 whole entry, looked up): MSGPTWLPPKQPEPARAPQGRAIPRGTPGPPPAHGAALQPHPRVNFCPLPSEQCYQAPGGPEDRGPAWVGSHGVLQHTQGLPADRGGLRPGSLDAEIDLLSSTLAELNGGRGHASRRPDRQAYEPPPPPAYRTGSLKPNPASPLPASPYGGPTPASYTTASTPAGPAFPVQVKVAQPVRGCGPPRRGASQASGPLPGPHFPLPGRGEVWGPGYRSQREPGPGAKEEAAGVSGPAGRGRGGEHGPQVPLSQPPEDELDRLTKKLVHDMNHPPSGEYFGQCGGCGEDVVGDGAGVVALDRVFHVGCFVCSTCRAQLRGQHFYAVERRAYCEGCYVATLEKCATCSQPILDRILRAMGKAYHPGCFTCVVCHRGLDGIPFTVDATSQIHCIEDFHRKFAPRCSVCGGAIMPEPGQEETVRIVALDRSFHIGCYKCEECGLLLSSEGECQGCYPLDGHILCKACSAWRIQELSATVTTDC
Sequence of UniProt Q9H269 (Q9H269 whole entry, looked up): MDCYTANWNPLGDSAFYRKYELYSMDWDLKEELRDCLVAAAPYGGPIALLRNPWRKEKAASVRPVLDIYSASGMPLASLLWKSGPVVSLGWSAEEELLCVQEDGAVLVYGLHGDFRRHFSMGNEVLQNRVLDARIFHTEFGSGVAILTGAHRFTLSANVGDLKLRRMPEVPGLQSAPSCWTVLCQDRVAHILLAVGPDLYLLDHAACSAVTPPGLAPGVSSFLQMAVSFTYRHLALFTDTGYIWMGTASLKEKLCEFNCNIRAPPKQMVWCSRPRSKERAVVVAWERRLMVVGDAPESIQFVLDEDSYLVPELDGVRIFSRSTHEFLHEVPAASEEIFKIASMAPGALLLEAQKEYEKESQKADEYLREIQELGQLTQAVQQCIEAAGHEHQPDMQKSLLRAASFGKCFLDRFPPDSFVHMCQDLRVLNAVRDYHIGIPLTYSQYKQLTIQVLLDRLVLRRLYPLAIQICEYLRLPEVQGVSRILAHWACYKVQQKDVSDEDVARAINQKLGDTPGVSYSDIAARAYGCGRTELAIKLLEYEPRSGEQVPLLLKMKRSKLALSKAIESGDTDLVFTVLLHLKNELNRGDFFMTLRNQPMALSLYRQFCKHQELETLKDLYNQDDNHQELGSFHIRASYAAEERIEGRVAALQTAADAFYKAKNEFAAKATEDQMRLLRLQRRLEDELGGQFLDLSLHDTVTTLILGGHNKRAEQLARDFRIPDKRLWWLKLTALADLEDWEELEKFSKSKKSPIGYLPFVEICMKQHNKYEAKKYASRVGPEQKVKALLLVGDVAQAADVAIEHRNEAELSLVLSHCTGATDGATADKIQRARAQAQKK
Sequence of UniProt Q9GZX9 (Q9GZX9 whole entry, looked up): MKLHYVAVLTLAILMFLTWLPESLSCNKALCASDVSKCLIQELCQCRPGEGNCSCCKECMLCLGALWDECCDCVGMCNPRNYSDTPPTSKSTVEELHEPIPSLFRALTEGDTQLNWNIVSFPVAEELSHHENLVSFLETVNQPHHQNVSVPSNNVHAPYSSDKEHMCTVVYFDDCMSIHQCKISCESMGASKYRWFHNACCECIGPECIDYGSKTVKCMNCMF
Sequence of UniProt Q9UPT9 (Q9UPT9 whole entry): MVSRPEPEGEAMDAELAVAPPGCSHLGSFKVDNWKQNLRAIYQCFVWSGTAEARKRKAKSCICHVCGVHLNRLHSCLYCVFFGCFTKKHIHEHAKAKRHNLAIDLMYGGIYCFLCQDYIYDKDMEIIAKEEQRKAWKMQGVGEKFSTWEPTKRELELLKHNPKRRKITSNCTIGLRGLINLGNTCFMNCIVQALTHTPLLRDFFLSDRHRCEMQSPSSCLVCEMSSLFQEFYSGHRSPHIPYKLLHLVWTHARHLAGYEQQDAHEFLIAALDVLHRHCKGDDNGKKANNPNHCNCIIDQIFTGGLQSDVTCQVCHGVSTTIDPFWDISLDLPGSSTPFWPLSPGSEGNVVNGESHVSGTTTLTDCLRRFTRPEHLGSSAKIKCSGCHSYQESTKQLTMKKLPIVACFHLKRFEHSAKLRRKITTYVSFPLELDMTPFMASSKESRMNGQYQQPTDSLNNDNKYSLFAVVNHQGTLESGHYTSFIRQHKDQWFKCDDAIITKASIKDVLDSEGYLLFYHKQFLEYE
Sequence of UniProt Q8IZ69 (Q8IZ69 whole entry, looked up): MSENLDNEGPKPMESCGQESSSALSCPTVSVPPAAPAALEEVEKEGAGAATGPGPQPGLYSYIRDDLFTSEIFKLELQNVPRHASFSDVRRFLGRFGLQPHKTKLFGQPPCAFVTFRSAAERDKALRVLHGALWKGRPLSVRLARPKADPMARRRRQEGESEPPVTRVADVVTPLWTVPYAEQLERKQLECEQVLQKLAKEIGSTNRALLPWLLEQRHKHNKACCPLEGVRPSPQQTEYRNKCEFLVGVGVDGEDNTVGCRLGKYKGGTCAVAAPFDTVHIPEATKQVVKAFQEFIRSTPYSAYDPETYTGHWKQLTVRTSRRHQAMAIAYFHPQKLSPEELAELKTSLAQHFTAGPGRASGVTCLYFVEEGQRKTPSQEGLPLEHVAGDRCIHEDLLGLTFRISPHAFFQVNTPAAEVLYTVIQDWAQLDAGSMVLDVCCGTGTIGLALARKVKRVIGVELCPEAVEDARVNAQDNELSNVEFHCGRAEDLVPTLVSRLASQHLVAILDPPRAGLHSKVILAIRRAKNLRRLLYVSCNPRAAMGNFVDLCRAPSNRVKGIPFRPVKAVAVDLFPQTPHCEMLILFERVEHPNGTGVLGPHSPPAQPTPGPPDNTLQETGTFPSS
Sequence of UniProt Q9BZX2 (Q9BZX2 whole entry, looked up): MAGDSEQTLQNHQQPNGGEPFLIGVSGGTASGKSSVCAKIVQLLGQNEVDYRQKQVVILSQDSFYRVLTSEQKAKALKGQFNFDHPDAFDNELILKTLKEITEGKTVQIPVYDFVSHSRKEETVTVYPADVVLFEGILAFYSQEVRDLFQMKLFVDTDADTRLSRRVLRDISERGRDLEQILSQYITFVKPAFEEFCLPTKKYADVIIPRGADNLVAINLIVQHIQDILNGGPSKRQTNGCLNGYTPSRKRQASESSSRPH
Sequence of UniProt P68366 (P68366 whole entry, looked up): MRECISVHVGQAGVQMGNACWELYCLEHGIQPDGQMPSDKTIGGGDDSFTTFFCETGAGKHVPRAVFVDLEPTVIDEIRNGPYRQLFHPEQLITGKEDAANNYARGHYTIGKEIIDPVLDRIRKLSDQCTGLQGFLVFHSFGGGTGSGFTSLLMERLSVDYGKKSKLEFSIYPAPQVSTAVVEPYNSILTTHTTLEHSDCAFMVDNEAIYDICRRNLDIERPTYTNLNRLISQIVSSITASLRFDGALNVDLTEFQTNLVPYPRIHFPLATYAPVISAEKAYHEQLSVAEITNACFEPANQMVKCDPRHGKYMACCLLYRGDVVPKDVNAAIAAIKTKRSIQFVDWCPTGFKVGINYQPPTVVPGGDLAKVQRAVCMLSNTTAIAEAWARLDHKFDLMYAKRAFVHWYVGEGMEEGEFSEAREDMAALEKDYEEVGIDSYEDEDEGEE

Row | Target | probe-labelled cysteine peptide fold change (10 µM) | probe-labelled cysteine peptide fold change (50 µM)
1 | USP9X_Q93008_1061_AICLDHAK (UniProt Q93008) | 0.267 | 0.565
2 | USP22_Q9UPT9_171_KITSNCTIGLR (UniProt Q9UPT9) | -0.315 | -0.757
3 | VPS16_Q9H269_763_SPIGYLPFVEICMK (UniProt Q9H269) | 0.149 | 0.152
4 | TXNL1_O43396_149_AGCECLNESDEHGFDNCLRK (UniProt O43396) | -0.189 | -0.0731
5 | VAPA_Q9P0L0_179_KLMEECK (UniProt Q9P0L0) | -0.0535 | -0.275
6 | UBR7_Q8N806_99+101_CDCGNSK (UniProt Q8N806) | -0.364 | -1.41
7 | TRAPPC13_A5PLN9_327_LSLEAIPDTVNLEEPFHITCK (UniProt A5PLN9) | 0.0844 | 0.00702
8 | VRK3_Q8IV63_418_FVDKPGPFVGPCGHWIRPSETLQK (UniProt Q8IV63) | -0.347 | -1.2
9 | UBR4_Q5T4S7_2222_HTACNEQQR (UniProt Q5T4S7) | -0.245 | -1.12
10 | USP48_Q86UV5_652+658_KEEEELNFNEDILCPHGELCISENERR (UniProt Q86UV5) | -0.493 | -1.42
11 | UBR7_Q8N806_137_YNDNFFGLYCICK (UniProt Q8N806) | 0.0481 | -0.0777
12 | UBR7_Q8N806_46_CSYSQGSVKR (UniProt Q8N806) | -0.118 | -0.607
13 | TRIM25_Q14258_498_FTYCSQVLGLHCYK (UniProt Q14258) | -1.23 | -2.92
14 | TRMT2A_Q8IZ69_270_GGTCAVAAPFDTVHIPEATK (UniProt Q8IZ69) | -0.0935 | -0.357
15 | TRIP6_Q15654_339+342_CATCSQPILDR (UniProt Q15654) | 0.045 | -0.28
16 | UBE3D_Q7Z6J8_52_TPEGCTEIQLPAEVR (UniProt Q7Z6J8) | 0.0793 | 0.147
17 | VPS41_P49754_638_DSTHCPLEK (UniProt P49754) | -0.172 | -0.152

Row | Target | probe-labelled cysteine peptide fold change (10 µM) | probe-labelled cysteine peptide fold change (50 µM)
18 | UCK2_Q9BZX2_197_PAFEEFCLPTK (UniProt Q9BZX2) | -0.0609 | 0.255
19 | USP34_Q70CQ2_1330_KGEGVQLPASCLPPPQK (UniProt Q70CQ2) | -0.079 | -0.0424
20 | TRA2B_P62995_119_ANPDPNCCLGVFGLSLYTTER (UniProt P62995) | 0.163 | 0.111
21 | UFC1_Q9Y3C8_116_ICLTDHFKPLWAR (UniProt Q9Y3C8) | -0.183 | -1.26
22 | TPRA1_Q86W33_296_CQVDETEEPDVHLPQPYAVAR (UniProt Q86W33) | -0.418 | -1.52
23 | TRAPPC6A_O75865_124_FLAFTCGLLR (UniProt O75865) | 0.203 | 0.608
24 | VIM_P08670_328_RQVQSLTCEVDALK (UniProt P08670) | 0.00911 | -0.139
25 | UHRF2_Q96PU4_42_VWALFDVRPECQR (UniProt Q96PU4) | -0.064 | 0.118
26 | TRAPPC9_Q96Q05_317_NCLSPEDIIDK (UniProt Q96Q05) | 0.12 | 0.213
27 | UBE2T_Q9NPD8_24_ELHMLATEPPPGITCWQDK (UniProt Q9NPD8) | -0.209 | -0.165
28 | TRIM28_Q13263_717_VLLALFCHEPCR (UniProt Q13263) | 0.00318 | 0.0176
29 | TWSG1_Q9GZX9_185_ISCESMGASK (UniProt Q9GZX9) | -0.121 | -0.0863
30 | TRPM4_Q8TD43_759_QSGRPGCCGGR (UniProt Q8TD43) | -0.788 | -2.09
31 | VPS33B_Q9H267_259_CGSVDFGPEVTSSDK (UniProt Q9H267) | 0.169 | 0.293
32 | USP11_P51784_894_DGHYTTFACNK (UniProt P51784) | -0.051 | -0.393
33 | TTC1_Q99614_178_EMAINDCSK (UniProt Q99614) | 0.303 | -0.13
34 | TUBA4A_P68366_4_MRECISVHVGQAGVQMGNACWELYCLEHGIQPDGQMPSDK (UniProt P68366) | -0.0787 | -0.408
